Screens from PubChem BioAssay.
An excerpt weighted towards active compounds, which were near 2.5% of everything screened.
ANO1 block – mouse TMEM16A channel inhibition, primary screen. HEK293 TMEM16A/YFP iodide influx fluorescence, ionomycin. 310,000 tested, 1.2% active. normalized B-score (activity score, 25-100; higher = stronger inhibition) at 10 µM. Q8BHY3;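 active = ratio plate-corrected score three or more library SD toward inhibition, starting fluorescence score within five deviations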;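 note: score derived from kinetic fluorescence span divided by baseline fluorescence per well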
Jurkat NFkB inh – lowers PMA/ionomycin-induced NF-kB signal in Jurkat cells; PMA/ionomycin-induced NF-kB luciferase reporter, luminescence; inhibition, % at 4 µM; 330,000 tested, 0.53% active; AID 435003; in the data active = inhibition above about 50%
697 NFkB inh – lowers PMA/ionomycin-induced NF-kB signal in 697 B cells; AID 435022; 697 B-cell NF-kB luciferase reporter, 16 h; inhibition, % at 4 µM; 330,000 tested, 0.33% active; in the data active = inhibition above about 35%
aSyn UTR inh – MLPCN primary screen, SNCA 5' untranslated region; alpha-synuclein 5'UTR reporter, inhibitor activity; inhibition, % (tested at 7.5 µM); 300,000 tested, 0.82% active; AID 1813; in the data active = inhibition above about 60%;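 note: H4 neuroglioblastoma cells stably carrying SNCA 5'UTR luciferase fusion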
TMEM16A act – activators or potentiators of mouse TMEM16A chloride channel; Q8BHY3; HEK293 TMEM16A/YFP-H148Q/I152L, iodide quench fluorescence; active compounds read low; B-score at 10 µM; 340,000 tested, 0.3% active;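 active = fluorescence-ratio B-score plate-corrected deviation score at least 3 library SD below zero, with starting fluorescence score within 5 deviations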;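 note: channel opened by trigger with iodide after compound preincubation; score built on the fluorescence ratio of max minus min over baseline; more negative score means more quench and so TMEM16A activation or potentiation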
KLF5 inh – kruppel-like factor 5 inhibition; AID 1700; 290,000 tested, 0.23% active; inhibition, % at 5 µM; DLD-1 KLF5 promoter-luciferase reporter, luminescence;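 active = inhibition above a per-plate limit of that plate's mean compound inhibition plus 3 SD, cut at about 60% in these data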;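 note: higher means less KLF5 promoter-driven luciferase light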
Jurkat NFkB conf – inhibitors of the PMA/ionomycin-induced NF-kB reporter in Jurkat cells, retest; shares compounds with Jurkat NFkB inh; Jurkat NF-kB luciferase, 16 h; inhibition, % at 4 µM; 2,700 tested, 27% active; AID 435020;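 active = inhibition reaching about 45% at 4 µM in either replicate, limit read from the data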
A number is an active result; n = inactive; x = no result given.

SMILES	ANO1 block	Jurkat NFkB inh	697 NFkB inh	aSyn UTR inh	TMEM16A act	KLF5 inh	Jurkat NFkB conf
O=C(/C=C\c1ccco1)Nc1cc([N+](=O)[O-])ccc1F	n	67.9	n	97.4	n	n	n
CC(C)c1ccc(N(C(=O)CNC(=O)c2ccco2)C(C(=O)NC2CCCC2)c2ccncc2)cc1 (stereo unspecified)	n	n	n	n	n	n	x
O=C(Nc1ccc2c(c1)CCC2)c1ccc(F)cc1	n	n	n	n	n	n	n
CCn1c(=O)c2cc(C(=O)NCCOC)sc2c2ccccc21	n	n	n	n	n	n	x
Cc1c(C(=O)NC2=NCCS2)oc2ccccc12	n	n	n	n	n	n	n
O=C(Nc1ccc(N2CCCCCC2)cc1)c1ccc[nH]1	x	n	n	x	n	x	n
COc1ccccc1N1CCN(C(=O)c2oc3ccc(Br)cc3c2C)CC1	n	66	n	n	n	n	n
Cc1ccc(OCc2ccc(Br)cc2)c([N+](=O)[O-])n1	n	n	n	n	x	n	n
COc1ccc2oc(C(=O)Nc3nc4ccccc4[nH]3)c(C)c2c1	n	n	n	n	n	n	n
O=[N+]([O-])c1ccc(N/N=C/c2cccc(O)c2O)cc1	n	80.9	n	n	n	n	n
O=C(O)COc1ccccc1/C=C1\SC(=S)N(/N=C/c2ccccc2O)C1=O	n	n	n	n	n	n	x
O=C(Nc1nc2ccccc2[nH]1)c1cc2ccccc2o1	n	n	n	n	n	n	n
COCCCNC(=O)C[C@H]1C[C@H](C(=O)N2CCCCC2)[C@@]2(CCc3ccccc3)c3[nH]c4cc(CCC(=O)N(C)C)ccc4c3CCN2C1=O	x	x	n	x	x	x	x
O=C(Oc1ccc(Cl)c2cccnc12)c1cccc([N+](=O)[O-])c1	n	n	n	n	n	n	x
COc1cc(OC)c(/C=C2\C(=O)Nc3ccccc32)c(OC)c1	n	55.9	n	x	x	x	53.7
COc1cc(C2CC(=O)c3c(O)cc(O)cc3O2)ccc1O (stereo unspecified)	n	n	n	n	n	n	x
CCCNC(=O)c1ccc(-c2nc3ccccc3s2)s1	n	n	n	79	n	n	n
CC(=O)n1cc(N(C(=O)CCl)c2ccc(C)cc2)c2ccccc21	n	75.7	n	88.8	n	n	n
O=C(Nc1ccccc1)C1Cc2ccccc2CN1C(=O)c1ccco1 (stereo unspecified)	n	n	n	n	n	n	n
Cc1cc(C)c(S(=O)(=O)NCC(c2cccnc2)N2CCN(Cc3ccccc3)CC2)c(C)c1 (stereo unspecified)	n	n	n	n	n	n	x
O=C(c1ccc2ncsc2c1)N1CCN(c2cccc(C(F)(F)F)c2)CC1	x	55	n	x	n	x	n
COc1ccc(CNCc2ccc3c(c2)OCO3)c(OC)c1OC	n	n	n	n	n	n	x
Cc1sc2ncnc(NC3CCN(Cc4ccccc4)CC3)c2c1C	n	52.8	n	n	n	n	n
N#Cc1ccc(C(=O)Nc2ccc3ccccc3c2)cc1	n	n	n	n	n	n	n
C/C(=N\Nc1nncc2ccccc12)c1cccc(OC(F)F)c1	n	n	n	n	n	n	n
SMILES	ANO1 block	Jurkat NFkB inh	697 NFkB inh	aSyn UTR inh	TMEM16A act	KLF5 inh	Jurkat NFkB conf
NC(=O)c1ccc(NC(=O)COC(=O)CCN2C(=O)c3ccccc3C2=O)cc1	x	n	n	x	n	x	x
Fc1ccc2[nH]c3c(N4CCc5ccccc5C4)ncnc3c2c1	n	50.1	n	n	x	n	62.6
COc1ccccc1-c1nc2n(n1)C(c1ccc(Cl)cc1)C(C(N)=O)=C(C)N2 (stereo unspecified)	n	n	n	n	n	n	x
O=C(N/N=C/c1ccc(O)cc1)c1[nH]c2ccc(Br)cc2c1-c1ccccc1	n	60	n	n	n	n	n
Clc1ccc(-c2nnc(-c3ccccc3)o2)c(Cl)c1	n	n	n	n	n	n	n
CCNC(=S)N/N=C(\C)c1ccc2ccccc2c1OC(F)F	n	n	n	n	n	n	x
O=C(OCc1cccc(Cl)c1)c1cc([N+](=O)[O-])ccc1N1CCOCC1	n	n	n	n	n	x	x
Cc1ccc(S(=O)(=O)Nc2cccc3cccnc23)cc1	n	92	n	63	n	n	n
CCOc1ccc(CN(C)C(=O)c2ccc(S(=O)(=O)N(C)c3ccccc3OC)cc2)cc1	x	n	n	x	n	x	x
Oc1ccc(Nc2nc3ccccc3nc2Nc2ccc(O)cc2)cc1	n	84.1	n	108.4	n	n	54.4
CCC(C)N1C(=O)S/C(=C/c2ccc3c(c2)n(C)c(=O)n3C)C1=O (stereo unspecified)	n	n	n	n	n	n	x
CC(C)N(Cc1ccccc1)C(=O)COC(=O)CCC(=O)c1ccc(F)cc1	x	n	n	x	n	x	x
CCN(CC(=O)NCc1ccc(F)cc1)C(=O)/C=C/c1ccc(OC)c(S(=O)(=O)NC(C)C)c1	n	50.5	n	63.2	n	n	n
Cc1csc(NC(=O)c2oc3ccccc3c2C)n1	n	n	n	n	n	x	n
COc1ccc(C2=NN(C(C#N)c3ccc(OC)c(OC)c3)C(c3ccccc3)C2)cc1 (stereo unspecified)	n	n	n	n	n	n	n
CCN1CCc2[nH]c3ccccc3c2C1	n	n	n	n	n	n	x
COc1ccc2c(c1OC)C(=O)N(c1cccc(C(F)(F)F)c1)C2	n	n	n	n	n	n	n
CN(C)S(=O)(=O)c1ccc(C(=O)Nc2ccc3c(c2)CCC3)cc1	n	n	n	n	n	n	x
Cc1cccc(N2CCN(C(=O)c3ccc(S(=O)(=O)N(C)c4ccccc4)cc3)CC2)c1C	x	58	n	x	n	x	n
C(=N\NC1=Nc2cccc3cccc1c23)/c1ccccc1	n	n	n	n	n	n	n
Cc1ccc(C(=O)Nc2cccc(C(F)(F)F)c2)cc1Nc1ccccn1	n	n	n	n	n	x	x
COc1cccc(N2CCN(c3ccc([N+](=O)[O-])cn3)CC2)c1	n	64	n	n	n	n	n
CCOc1ccc2[nH]c3c(N4CCc5ccccc5C4)ncnc3c2c1	n	51.6	n	n	n	n	n
CC(C)c1ccc2[nH]c(O)c(N=NC(=S)NCCc3ccccc3)c2c1	n	n	n	n	n	n	x
CCOC(=O)c1sc(NC(=O)c2ccc(Br)o2)cc1C	n	n	n	n	n	n	n
SMILES	ANO1 block	Jurkat NFkB inh	697 NFkB inh	aSyn UTR inh	TMEM16A act	KLF5 inh	Jurkat NFkB conf
CC(C)c1ccc(-n2nc3ccc(N)cc3n2)cc1	n	n	n	n	n	n	n
CCN(CC)CCOc1ccc(C=NNc2nc3c([nH]2)c(=O)n(C)c(=O)n3C)cc1	x	x	x	x	n	x	x
CN1CCN(c2ccc(NC(=O)c3ccc4ccccc4c3)cc2)CC1	n	n	n	85	n	n	n
COc1ccccc1C1CCN(Cc2ccc(C)cc2)CC1	n	n	n	n	n	n	x
Cc1nc(SCc2nc3c(F)cccc3[nH]2)c2oc3ccccc3c2n1	x	n	n	x	n	x	x
O=C1CCCC2=C1C(c1cccc(O)c1)c1c(ccc3ncccc13)N2 (stereo unspecified)	n	n	n	n	n	n	x
COc1ccc(Cl)cc1NC(=O)CN(C)C(=O)c1ccc(C)s1	n	n	n	n	n	x	x
COCC(=O)Nc1c(C(=O)Nc2ccc3c(c2)OCCO3)oc2ccccc12	n	n	n	n	n	n	n
